# Data: paper PMC11062922 (Nature Chemical Biology, 2023)
# Read-outs that look alike come from different tables or passages of the source.
# What was measured:
# PKN2 = system: PKN2; design: species or system human, MV4-11 + K-562 + COLO205 + SK-N-BE2 + OVCAR-8; details: read-out: apparent Kd, n = 1
# PKN3 = system: PKN3; design: species or system human, MV4-11 + K-562 + COLO205 + SK-N-BE2 + OVCAR-8; details: read-out: apparent Kd, compound concentrations: 100 nM and 1000 nM (sheet 'Samples'), n = 1
# SLK = system: SLK; design: species or system human, MV4-11 + K-562 + COLO205 + SK-N-BE2 + OVCAR-8; details: read-out: apparent Kd, n = 1
# PRKD2 = system: PRKD2; design: species or system human, MV4-11 + K-562 + COLO205 + SK-N-BE2 + OVCAR-8; details: read-out: apparent Kd; compound concentrations:100 nM and 1000 nM (sheet 'Samples'); n = 1
# PRKD3 = system: PRKD3; design: species or system human, MV4-11 + K-562 + COLO205 + SK-N-BE2 + OVCAR-8; details: read-out: apparent Kd; compound concentrations:100 nM and 1000 nM (sheet 'Samples'); n = 1
# TGFBR2 [1] = system: TGFBR2; design: species or system human, MV4-11 + K-562 + COLO205 + SK-N-BE2 + OVCAR-8; details: read-out: apparent Kd; compound concentrations:100 nM and 1000 nM (sheet 'Samples'); n = 1
# TESK2 = system: TESK2; design: species or system human, MV4-11 + K-562 + COLO205 + SK-N-BE2 + OVCAR-8; details: read-out: apparent Kd; compound concentrations: 100 nM and 1000 nM (sheet 'Samples'), CATDS: 1; n = 1
# ADCK3 = details: read-out: apparent Kd, n = 1
# NQO1 = details: read-out: apparent Kd, n = 1
# STK26 = details: read-out: apparent Kd, n = 1
# TESK1 = details: read-out: apparent Kd, n = 1
# TGFBR2 [2] = details: read-out: apparent Kd, n = 1
# [3] = compound concentrations:100 nM and 1000 nM (sheet 'Samples')
# [4] = compound concentrations:100 nM and 1000 nM (sheet 'Lestaurtinib' of Supplementary Table 1),run:Lestaurtinib_02584_R3,Plate:MR017
compound,measurement,setting,value
Nc1nonc1-c1nc2cnccc2n1C1CC1 [SB-736302],potency estimated from few doses,"PKN2; compound concentrations: 100 nM and 1000 nM (sheet 'Samples'), CATDS: 0.42822259112974997",0.348 µM
CCn1c(-c2nonc2N)nc2cnc(Oc3cccc(NC(=O)c4ccc(N(C)C)cc4)c3)cc21 [GSK248233A],potency estimated from few doses,PKN2; [3],1.78 µM
CC1=C(C(=O)Nc2cc3cn[nH]c3cc2F)C(c2ccc(C(F)(F)F)cc2)CC(=O)N1 (centres unmarked) [GSK429286A],potency estimated from few doses,PKN3; CATDS: 0.172679408369589,1.7 µM
CCn1c(-c2nonc2N)nc2c(N3CCCC3)nccc21 [SB-744941],potency estimated from few doses,PKN3; CATDS: 1,2.11 µM
COc1cc2ncn(-c3cc(OCC4CCCO4)c(C(N)=O)s3)c2cc1OC (centres unmarked) [GSK204607A],potency estimated from few doses,"SLK; compound concentrations: 100 nM and 1000 nM (sheet 'Samples'), CATDS: 0.28828322823587899",1.16 µM
Cc1cccc(-c2n[nH]cc2-c2ccc3ncccc3n2)n1 [GW786460X],potency estimated from few doses,PRKD2,0.465 µM
same,potency estimated from few doses,PRKD3,0.64 µM
same,potency estimated from few doses,TGFBR2 [1],0.112 µM
O=C1NC(=O)C(c2ccccc2Cl)=C1Nc1cccc(O)c1 [SB-390527],potency estimated from few doses,"SLK; compound concentrations: 100 nM and 1000 nM (sheet 'Samples'), CATDS: 1",1.14 µM
CSc1ccc(NC2=C(c3ccccc3Cl)C(=O)NC2=O)cc1 [SB-342411],potency estimated from few doses,SLK; [3],1.4 µM
O=C1NC(=O)C(c2ccccc2Cl)=C1Nc1cccc(Cl)c1 [SB-342409],potency estimated from few doses,SLK; [3],0.811 µM
Cc1nn(-c2ccccc2)c(O)c1C(=O)c1ccccc1 [RO1151080-000],potency estimated from few doses,TESK2,1.36 µM
Lestaurtinib,potency estimated from few doses,"ADCK3; compound concentrations:100 nM and 1000 nM (sheet 'Lestaurtinib' of Supplementary Table 1),run:Lestaurtinib_02364_R1,Plate:MR002",1.63 µM
same,potency estimated from few doses,"ADCK3; compound concentrations:100 nM and 1000 nM (sheet 'Lestaurtinib' of Supplementary Table 1),run:Lestaurtinib_02422_R1,Plate:MR006",0.0808 µM
same,potency estimated from few doses,"ADCK3; compound concentrations:100 nM and 1000 nM (sheet 'Lestaurtinib' of Supplementary Table 1),run:Lestaurtinib_02437_R3,Plate:MR007",0.474 µM
same,potency estimated from few doses,"ADCK3; compound concentrations:100 nM and 1000 nM (sheet 'Lestaurtinib' of Supplementary Table 1),run:Lestaurtinib_02572_R1,Plate:MR015",1.62 µM
same,potency estimated from few doses,"NQO1; compound concentrations:100 nM and 1000 nM (sheet 'Lestaurtinib' of Supplementary Table 1),run:Lestaurtinib_02438_R3,Plate:MR008",1.6 µM
same,potency estimated from few doses,"NQO1; compound concentrations:100 nM and 1000 nM (sheet 'Lestaurtinib' of Supplementary Table 1),run:Lestaurtinib_02765_R1,Plate:MR026",1.44 µM
same,potency estimated from few doses,"NQO1; compound concentrations:100 nM and 1000 nM (sheet 'Lestaurtinib' of Supplementary Table 1),run:Lestaurtinib_03172_R1,Plate:MR031",1.7 µM
same,potency estimated from few doses,"STK26; compound concentrations:100 nM and 1000 nM (sheet 'Lestaurtinib' of Supplementary Table 1),run:Lestaurtinib_02407_R1,Plate:MR005",1.7 µM
same,potency estimated from few doses,"STK26; compound concentrations:100 nM and 1000 nM (sheet 'Lestaurtinib' of Supplementary Table 1),run:Lestaurtinib_02473_R3,Plate:MR010",2.25 µM
same,potency estimated from few doses,STK26; [4],2.35 µM
same,potency estimated from few doses,"TESK1; compound concentrations:100 nM and 1000 nM (sheet 'Lestaurtinib' of Supplementary Table 1),run:Lestaurtinib_02482_R3,Plate:MR011",1.96 µM
same,potency estimated from few doses,"TESK1; compound concentrations:100 nM and 1000 nM (sheet 'Lestaurtinib' of Supplementary Table 1),run:Lestaurtinib_02487_R1,Plate:MR012",1.31 µM
same,potency estimated from few doses,TESK1; [4],1.96 µM
same,potency estimated from few doses,"TESK1; compound concentrations:100 nM and 1000 nM (sheet 'Lestaurtinib' of Supplementary Table 1),run:Lestaurtinib_02748_R2,Plate:MR024",0.994 µM
same,potency estimated from few doses,"TGFBR2 [2]; compound concentrations:100 nM and 1000 nM (sheet 'Lestaurtinib' of Supplementary Table 1),run:Lestaurtinib_02443_R3,Plate:MR009",1.57 µM
same,potency estimated from few doses,"TGFBR2 [2]; compound concentrations:100 nM and 1000 nM (sheet 'Lestaurtinib' of Supplementary Table 1),run:Lestaurtinib_03172_R3,Plate:MR031",2.21 µM
same,potency estimated from few doses,"TGFBR2 [2]; compound concentrations:100 nM and 1000 nM (sheet 'Lestaurtinib' of Supplementary Table 1),run:Lestaurtinib_03252_R2,Plate:MR032",2.12 µM
